Bioassay records from PubChem.
Pol beta inh = qHTS Assay for Inhibitors of DNA Polymerase Beta; 1.3% of 340,000 active; Potency, µM (top dose mostly 114 µM), for inactives: top-dose activity change, negative = inhibition, hits mostly inhibitors; P06746; Pol beta primer extension/strand displacement, fluorescence kinetic; further: potency means the concentration at half of the fitted maximal effect; on the % scale 0 is the no-effect control and ±100 the full control effect
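Reaction started by 50 nM substrate onto compound-treated Pol beta (10 nM, 15 min preincubation, room temperature); plates read at 0 min and 10 min. Normalized concentration-effect data fitted by four-parameter Hill equation.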
POLK inh = qHTS for Inhibitors of Polymerase Kappa; 0.53% of 400,000 active; purified Pol kappa, fluorescent DNA synthesis assay, 10 min; DNA polymerase kappa (Homo sapiens), Q9UBT6; Potency, µM (titrated, usually from 107 µM), for inactives: top-dose activity, negative = inhibition, usual class: inhibitors; further: potency means the concentration at half of the fitted maximal effect; on the % scale 0 is the no-effect control and ±100 the full control effect
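Kinetic fluorescence screen: compound preincubated 15 min RT with 10 nM enzyme; 50 nM substrate (final) initiates; reads at 0/10 min.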
PI5P4Ka inh = qHTS for Inhibitors of phosphatidylinositol 5-phosphate 4-kinase (PI5P4K); Phosphatidylinositol 5-phosphate 4-kinase type-2 alpha (Homo sapiens), P48426; PI5P4Kalpha enzyme, ADP-Glo luminescence, 60 min; hits give low values; max response, %; 1.2% of 330,000 active; AID 652105, 2013; active means max response of -50% or lower; inconclusive means between -30% and -50%; inactive means -30% or higher; further: value at the top dose of about 77 µM; on the % scale 0 is the no-effect control and ±100 the full control effect
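ADP-Glo luminescence end-point read after a 60 min room-temperature kinase reaction of PI5P4Kalpha plus substrate, initiated with ATP at 5 microM final. Buffer: 0.038 M HEPES pH 7.4, EGTA, 0.1% CHAPS, 5% DMSO.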
POLH inh = qHTS for Inhibitors of Polymerase Eta; DNA polymerase eta (Homo sapiens), Q9Y253; recombinant Pol eta, fluorescent DNA replication assay; Potency, µM (highest dose often 114 µM), for the others: at the top dose activity change, negative = inhibition, most hits filed as inhibitors; 1.2% of 390,000 active; AID 588591, 2011; further: potency means the concentration at half of the fitted maximal effect; on the % scale 0 is the no-effect control and ±100 the full control effect
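Pol eta (10 nM) was preincubated with compounds for 15 min at room temperature, after which fluorescent replication substrate (50 nM final) was added to start the reaction. Fluorescence was read kinetically at 0 and 10 min.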
WRN helicase inh = qHTS for Inhibitors of WRN Helicase | Bifunctional 3'-5' exonuclease/ATP-dependent helicase WRN (Homo sapiens), Q14191 | WRN helicase unwinding, fluorescent forked duplex, kinetic | Potency, µM (titrated, usually from 114 µM), inactives show at the top dose activity change, negative = inhibition, most hits filed as inhibitors | 0.46% of 360,000 active | AID 651768, 2012; further: potency means the concentration at half of the fitted maximal effect; on the % scale 0 is the no-effect control and ±100 the full control effect; nearly all actives have a fitted effect of over 55% in size
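WRN at 20 nM final preincubated with compound 15 min at room temperature; reaction started with 100 nM fluorophore/quencher forked duplex oligonucleotide and 2 mM ATP final. Unwinding followed kinetically by red fluorescence (ex 525, em 598 nm).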
POLI inh = qHTS for Inhibitors of Polymerase Iota; Pol iota fluorescent replication assay, 10 min; Potency, µM (doses to about 115 µM), for inactives: at the highest dose activity, negative = inhibition, usual class: inhibitors; 1% of 390,000 active; further: potency means the concentration at half of the fitted maximal effect
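Pol iota at 10 nM preincubated 15 min with compounds at room temperature; reaction started with fluorescent substrate, 50 nM final. Fluorescence read kinetically at 0 and 10 min; buffer-only wells as negative control.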
Starred values were filed as active, the others as inactive; [ ] = another dose, or the depositor's remark. A selection: hits, their analogues and other compounds. The true share with any hit is near 2.8%. Unless noted, the call rests on the fitted dose curve; in most records, active means well fitted curve in the direction sought with a large enough effect; inconclusive means small, poorly fitted or top-dose-only effect, or another doubt; inactive means no such curve, though single readings can be large; an effect the other way counts as inactive or inconclusive.

What do the screens show for `CCN1CCN(C(=O)c2ccc3c(c2)N(Cc2c(F)cccc2Cl)C(=O)c2ccccc2S3)CC1`?
Pol beta inh: 20%; POLK inh: -8%; POLH inh: -18%; POLI inh: -4%

How did O=C(COC(=O)c1ccc(NS(=O)(=O)c2cccs2)cc1)Nc1nc2c(F)c(F)c(F)cc2s1 do in these assays?
Pol beta inh: 28µM*; POLK inh: inconclusive; PI5P4Ka inh: -90*; POLH inh: 20µM*; WRN helicase inh: -35%; POLI inh: 40µM*

Results for CC1=C(c2ccc(C)c(C)c2)S(=O)(=O)N(Cc2ccc(C(=O)Nc3cc(F)ccc3F)cc2)C1=O ?
Pol beta inh: 74%; POLK inh: 0%; POLI inh: -5%

What do the screens show for `COc1cccc(C2C=C(c3ccc(Br)s3)Nc3ncnn32)c1OC` (centres undefined)?
Pol beta inh: -15%; POLK inh: -11%; PI5P4Ka inh: -9; POLH inh: -5%; WRN helicase inh: -7%; POLI inh: 9%

How did Cc1ccc(-c2csc3ncnc(Sc4nnnn4-c4ccccc4)c23)cc1 do in these assays?
POLK inh: -15%; POLI inh: -6%

How did O=C1NC(=S)S/C1=C/c1ccc(OC(=O)c2ccco2)cc1 do in these assays?
Pol beta inh: inconclusive; POLK inh: -2%; PI5P4Ka inh: -62*; POLH inh: inconclusive; WRN helicase inh: -12%; POLI inh: -12%

How did O=C(/C=C/c1ccco1)N(Cc1ccccc1F)C1CCS(=O)(=O)C1 (centres undefined) do in these assays?
Pol beta inh: inconclusive; POLK inh: -22%; PI5P4Ka inh: -9; POLH inh: inconclusive; WRN helicase inh: -11%[11.6 µM]; POLI inh: 50µM*

What do the screens show for `O=C(NCCO)c1cc2cc(Cl)cc(Cl)c2oc1=O`?
Pol beta inh: 2%; POLK inh: -5%; PI5P4Ka inh: inconclusive; POLH inh: -20%; WRN helicase inh: -35%[57.1 µM]; POLI inh: 57%

What do the screens show for `O=c1cc(CSc2nc3ccccc3c(=O)[nH]2)c2ccc(O)cc2o1`?
Pol beta inh: -25%; POLK inh: inconclusive; PI5P4Ka inh: -30; POLH inh: 40µM*; WRN helicase inh: -25%[57.1 µM]; POLI inh: inconclusive

What do the screens show for `C[C@@H](c1ccccc1)N1C[C@H]2CCCN2c2cc(Br)ccc2S1(=O)=O`?
POLK inh: -7%; PI5P4Ka inh: 8; POLH inh: -2%; WRN helicase inh: 2%; POLI inh: inconclusive

What do the screens show for `CC(C)(C)c1ccc(C(=O)Nc2sc3c(c2C#N)CCC(C(C)(C)C)C3)cc1` (centres undefined)?
Pol beta inh: -1%; POLK inh: 0%; POLH inh: -18%; POLI inh: 2%

How did CCOc1ccc(NC(=O)Cn2c(=O)n(-c3ccccc3)c(=O)c3ccc(C(=O)NCc4ccc5c(c4)OCO5)cc32)cc1 do in these assays?
Pol beta inh: 31%; POLK inh: -1%; POLH inh: -2%; POLI inh: 16%

What do the screens show for `CCCC(=O)Oc1c(Sc2ccc(Cl)cc2)c(C)nn1-c1ccccc1`?
Pol beta inh: 14%; POLK inh: 1%; POLH inh: -8%; POLI inh: 25µM*

What do the screens show for `O=C(NCc1ccc(/C=c2\sc3n(c2=O)CCN=3)o1)C(=O)Nc1ccccc1`?
Pol beta inh: 4.5µM*

How did CCCc1c(-c2ccc(O)cc2)nn(-c2ccc(O)cc2)c1-c1ccc(O)cc1 do in these assays?
Pol beta inh: 6%[57.1 µM]; POLK inh: inconclusive; PI5P4Ka inh: -53*; POLH inh: -6%[57.1 µM]; WRN helicase inh: 0%; POLI inh: -12%[58.9 µM]
